Bioassay records deposited in PubChem by National Center for Advancing Translational Sciences (NCATS).
Pin1 inh = qHTS Assay to Find Inhibitors of Pin1; Potency, µM (doses to about 115 µM), actives largely listed as inhibitors; actives 0.009% (n = 390,000); AID 504891, 2011; Pin1 FP peptide displacement, HiFluor488, 10 min; active means well fitted inhibition curve with a large enough effect in the polarisation, with a control signal flat, not every such curve was filed as active; inconclusive means small, poorly fitted or top-dose-only effect, or effect the other way, or a change in a side signal; inactive means no such curve, though single readings can be large or run the other way; the % refers to the polarisation
GRP78 ERSR act = qHTS for Inducers of the Endoplasmic Reticulum Stress Response (ERSR) in Human Glioma: qHTS; U87-MG GRP78 promoter luciferase reporter, 16 h; actives 0.02% (n = 420,000); Potency, µM, most hits filed as activators; AID 602332, 2012; further: series mostly up to about 76 µM; nearly all actives have a fitted effect of over 35% in size
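ERSR induction read as luciferase luminescence (Bright-Glo, 10 min at room temperature) in stably transfected human U87-MG glioma cells exposed to compounds for 16 h, using GRP78 as sensor.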
WRN inhibitor = qHTS for Inhibitors of WRN Helicase; Bifunctional 3'-5' exonuclease/ATP-dependent helicase WRN (Homo sapiens), Q14191; WRN helicase unwinding, fluorescent forked duplex, kinetic; Potency, µM (top dose mostly 114 µM), usual class: inhibitors; actives 0.46% (n = 360,000); AID 651768, 2012; further: nearly all actives have a fitted effect of over 55% in size
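WRN at 20 nM final preincubated with compound 15 min at room temperature; reaction started with 100 nM fluorophore/quencher forked duplex oligonucleotide and 2 mM ATP final. Unwinding followed kinetically by red fluorescence (ex 525, em 598 nm).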
PI5P4K alpha inh = qHTS for Inhibitors of phosphatidylinositol 5-phosphate 4-kinase (PI5P4K); PI5P4Kalpha enzyme, ADP-Glo luminescence, 60 min; hits give low values; max response, %; Phosphatidylinositol 5-phosphate 4-kinase type-2 alpha (Homo sapiens), P48426; actives 1.2% (n = 330,000); active means max response of -50% or lower; inconclusive means between -30% and -50%; inactive means -30% or higher; further: value at the top dose of about 77 µM
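Luminescence from ADP-Glo served as readout of PI5P4Kalpha activity in a qHTS format. Reaction: enzyme, substrate, compound, ATP at 5 microM final, 60 min at RT.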
PGK inhibitor = qHTS Assay to Find Inhibitors of Phosphoglycerate Kinase; Phosphoglycerate kinase, glycosomal (Trypanosoma brucei brucei), P07378; PGK/GAPDH coupled, Kinase-Glo luminescence, 60 min; Potency, µM (titrated, usually from 57.5 µM), usual class: inhibitors; actives 0.043% (n = 380,000); AID 602233, 2012; further: nearly all actives have a fitted effect of over 60% in size
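Luminescent ATP detection (Kinase-Glo Plus) follows a 60-minute room-temperature incubation, with wells lacking PGK as controls. Buffer: 100 mM TEA (pH 7.6), 5 mM MgCl2, 0.01% Tween-20. Coupling enzyme GAPDH (100 nM final) supplies unstable 1,3-BPG in-well.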
FEN1 inh = qHTS Assay for the Inhibitors of Human Flap endonuclease 1 (FEN1); actives 0.35% (n = 390,000); Potency, µM (highest dose often 114 µM), most hits filed as inhibitors; AID 588795, 2011; P39748; Recombinant FEN1 flap cleavage, fluorescence, 15 min; further: nearly all actives have a fitted effect of over 65% in size
Target sequence (P39748 whole entry, looked up): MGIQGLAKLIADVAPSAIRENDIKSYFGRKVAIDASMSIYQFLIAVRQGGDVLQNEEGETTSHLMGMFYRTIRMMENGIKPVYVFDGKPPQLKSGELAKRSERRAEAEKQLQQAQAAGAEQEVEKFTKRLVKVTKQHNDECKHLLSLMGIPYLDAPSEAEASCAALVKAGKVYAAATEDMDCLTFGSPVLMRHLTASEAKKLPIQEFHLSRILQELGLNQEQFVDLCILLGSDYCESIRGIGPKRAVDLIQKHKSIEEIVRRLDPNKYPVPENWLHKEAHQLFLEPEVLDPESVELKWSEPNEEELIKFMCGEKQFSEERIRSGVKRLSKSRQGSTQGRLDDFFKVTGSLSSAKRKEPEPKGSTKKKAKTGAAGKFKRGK
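Enzyme 10 nM, 15 min RT preincubation with compound; start with substrate 50 nM final; reads at 0 and 15 min; qHTS titration, four-parameter Hill fit.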
Hits are given with their value; . = inactive; ? = inconclusive; / = not tested or not shown; [ ] = remark or other dose. Rows were chosen to be rich in hits. Some 1.3% of all compounds tested hit in one or more screens of this group. Unless noted, the call rests on the fitted dose curve; in most records, active means well fitted curve in the direction sought with a large enough effect; inconclusive means small, poorly fitted or top-dose-only effect, or another doubt; inactive means no such curve, though single readings can be large; an effect the other way counts as inactive or inconclusive.

SMILES	Pin1 inh	GRP78 ERSR act	WRN inhibitor	PI5P4K alpha inh	PGK inhibitor	FEN1 inh
COc1ccc(-c2nc3ccc(Cl)cc3c(=O)n2Cc2ccccc2)cc1COc1ccc(NC(C)=O)cc1	.	/	/	/	/	/
CC(=O)NS(=O)(=O)c1ccc(NC(=O)/C=C/c2ccco2)cc1	.	.	.	.	.	.
O=C(c1ccc2c(c1)OCO2)N(Cc1cc2ccc(F)cc2nc1N1CCC(O)CC1)CC1CCCO1 (stereo not given)	/	.	/	/	/	/
CC(C)N1CCc2c(sc(NC(=O)CN3C(=O)c4ccccc4C3=O)c2C(N)=O)C1	.	.	.	.	.	.
COc1ccc(-c2nc3ccccc3c(=O)n2Cc2ccccc2)cc1CNc1ccc(NC(C)=O)cc1	.	/	/	/	/	/
CCn1cc(CN2CCOc3ccc(C(O)C4CCCCC4)cc3C2)c(C)n1 (stereo not given)	/	.	/	/	/	/
CCCCCCCC(=O)CC[C@H]1[C@@H](C/C=C/CCCC(=O)OC(C)C)[C@@H](O)C[C@H]1O	/	.	/	/	/	/
CC(Sc1nc2ccc(Br)cc2[nH]1)C(=O)O (stereo not given)	.	.	.	/	.	.
COc1ccc(C(=O)c2sc(Nc3cccc(OC)c3)c(C(=O)Nc3cccc(C)c3C)c2N)cc1	.	13µM	.	.	.	.
Cc1nc(C(=O)N(Cc2cc3ccc(F)cc3nc2N2CCC(O)CC2)CC2CCCO2)cs1 (stereo not given)	/	.	/	/	/	/
O=C(O)c1cc(=O)c2c(Cl)cc(Cl)cc2[nH]1	.	.	.	-59	.	.
COc1ccc(NC(=O)CN(C)CC(=O)Nc2cccc(F)c2)cc1S(=O)(=O)N1CCCCC1	.	.	50µM	.	.	.
CN1/C(=C/c2cc[n+](C)c3ccccc23)C=Cc2ccccc21	.	.	28µM	.	.	45µM
COc1cc2c(NC3CCN(C)CC3)nc(N3CCCCC3)nc2cc1OCCOCCN1CCCC1	/	.	/	/	/	20µM
Cc1ccc(-c2csc3n[nH]c(=S)n23)cc1	.	.	.	-95.1	.	?
O=C(Cn1nc2ccccc2n1)N1CCOc2ccc(CN3CCc4sccc4C3)cc2C1	/	.	/	/	/	/
CC(CC1C(C#N)=C(N)SC(N)=C1C#N)c1ccccc1 (stereo not given)	?	.	.	-67	.	.
Cc1cccc(C(=O)NCC(=O)OC(C(=O)Nc2cc(C(F)(F)F)ccc2Cl)c2ccccc2)c1 (stereo not given)	.	/	/	/	/	/
CCN1C(=O)c2cccc3c(Cl)ccc(c23)C1=O	.	.	.	.	.	.
CC[N+](CC)(CC)c1ccc(/C=C/c2ccc3ccccc3n2)cc1	/	.	/	/	/	40µM
O=c1c(Cl)c(O)c2cccc3c4ccccc4n1c23	?	.	.	-57	.	?
O=C1N=c2ccc(Br)cc2=C1c1sc(=S)n(NS(=O)(=O)c2ccccc2)c1O	.	.	.[11.6 µM]	-98	.	79µM
CC(=O)Nc1cccc(S(=O)(=O)N2CCCN(S(=O)(=O)c3ccc4c(c3)OCCO4)CC2)c1	.	/	/	/	/	/
Cc1ccc(/C=C2\C(=N)N3N=C(CC(=O)N4CCCCC4)SC3=NC2=O)cc1	.	.	.[11.6 µM]	.	.	.
COc1cc(C)c(C(=O)CC(=O)c2c(C)cc(OC)cc2C)c(C)c1	.	.	.	.	.	.
CCOC(=O)C1CCCN(C(=O)Cn2sc3nc(C)cc(C)c3c2=O)C1 (stereo not given)	.	.	.	-81	.	?
Cc1ccc(C2(C)NC(=O)N(CC(=O)Nc3nc(-c4ccccn4)cs3)C2=O)cc1 (stereo not given)	.	.	?	-59	.	.
O=C(O)c1cc(=O)c2ccccc2[nH]1	.	.	.	.	.	.
Cc1ccc(NC2=Nc3ccccc3N3C2=Nc2c(c(C)nn2-c2ccccc2)C3c2ccc(O)c(O)c2)cc1 (stereo not given)	?	.	.	-75	.	.
COc1cccc(CN2CCCC(c3nc(-c4ccncc4)ncc3-c3ccccc3)C2)c1O (stereo not given)	/	.	/	/	/	/
